According to PubChem BioAssay AID2685 (National Center for Advancing Translational Sciences (NCATS), 2010):
About 2,100 (0.66%) of roughly 320,000 compounds were called active. About 53% were inconclusive and are not listed. Calls follow the shape of the dose curve; as a rule, active = well fitted inhibition curve with a large enough effect in the signal ratio, with a control signal flat (not every such curve was filed as active); inconclusive = small, poorly fitted or top-dose-only effect, or effect the other way, or a change in a side signal; inactive = flat fitted curve, though single readings scatter; the % refers to the signal ratio. This excerpt belongs to a sample that is enriched for actives.

Assay: qHTS Assay for Lipid Storage Modulators in Drosophila S3 Cells;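 as to cell number change: cells counted by Cell Tracker Red CMTPX staining in the red channel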; as to lipid storage change, negative = inhibition: % is scaled to controls: 0 for no effect and ±100 for the full control effect
Conditions: BODIPY lipid droplet fluorescence, 18-24 h, cells fed with added oleic acid; cell number change: measured here: cell count max response; series mostly up to 46.1 µM; lipid storage change, negative = inhibition: at the top concentration
Outline: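 Drosophila S3 cells loaded with oleic acid (400 uM, as added) and compounds at several concentrations; lipid droplets imaged by 488-nm laser-scanning cytometry, 500–530 nm intensity and object ratio to cell channel. Percent activity normalized to 20 uM Triacsin C.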
Potency is read from the fitted curve at half-maximal effect.

| Compound | lipid storage change, negative = inhibition | cell number change [%] | outcome | Potency |
| --- | --- | --- | --- | --- |
| O=C(Cn1cnc2c(cnn2-c2ccccc2)c1=O)Nc1cc(S(=O)(=O)N2CCOCC2)ccc1Cl |  | -7.78 |  | 25.9 µM (active) |
| CCc1ccc(C(C(=O)NCc2ccc(F)cc2)N(C(=O)c2csnn2)C2CC2)cc1 (stereo not drawn) |  | -0.952 | inactive |  |
| Cc1ncc(CO)c(/C=N/NC(=O)c2ccccc2Br)c1O | -8.28% (inactive) | 0.48 |  |  |
| Cc1cc(C)nc(N2CCN(C(=O)CCC(=O)Nc3nnc(C(C)C)s3)CC2)n1 |  | 0.873 | inactive |  |
| CCOC(=O)c1c(-c2ccc(C)cc2)csc1NC(=O)C1CCCO1 (stereo not drawn) |  | 11.7 |  | 6.51 µM (active) |
| COc1ccccc1CNc1ncc(-c2ccc(F)cc2)n1C | -18.1% (inactive) | -1.58 |  |  |
| Oc1ccc(-c2csc(-c3cccnc3)n2)cc1O |  | -16.9 | inactive |  |
| Cc1ccc(NC(=O)c2ccc(CN3CCc4ccccc4C3)cc2)cc1 | 9.69% (inactive) | 6 |  |  |
| O=C1CCCc2c1cc(C(=O)NCc1ccco1)c(=O)n2-c1ccccc1 | 12.5% (inactive) | 1.19 |  |  |
| Cc1nc(Cc2ccc(OC(C)C)cc2)[nH]c(=O)c1CC(=O)O | 17.8% (inactive) | 12.4 |  |  |
| COC(=O)CSc1nnc(CNS(=O)(=O)c2ccc(Cl)cc2)n1C |  | -22.7 |  | 20.6 µM (active) |
| COc1cc(Cl)cc(C(=O)O)c1OCC(=O)O | 7.31% (inactive) | 3.53 |  |  |
| CN1CCN(C(=O)C2=C[C@@H](c3csc4ccccc34)C[C@@H](OCc3ccc(CO)cc3)O2)CC1 | 6.22% (inactive) | 5.1 |  |  |
| CCNC(=S)N1CCN(c2ccccn2)CC1 | 9.69% (inactive) | 12.6 |  |  |
| Cc1ccc(NC(=S)N2CCC(N(C)CC3CCCO3)CC2)cc1C (stereo not drawn) | 7.38% (inactive) | 5.03 |  |  |
| CCN(Cc1ccccc1)C(c1ccncc1)c1nnnn1C(C)(C)C (stereo not drawn) | 8.87% (inactive) | 1.49 |  |  |
| O=C(CSc1nc(-c2ccc(F)cc2)cs1)NCCN1C(=O)CSC1=O | -7.68% (inactive) |  |  |  |
| COc1ccc(C)cc1NC(=O)C1CCC(CNc2c(N3CCOCC3)c(=O)c2=O)CC1 (stereo not drawn) | 9.49% (inactive) | 18.9 |  |  |
| O=C1OCCN/C1=C\C(=O)c1ccc(Cl)cc1 | 4.76% (inactive) | 19.7 |  |  |
| O=C(CN1C(=O)/C(=C/c2cccc(Br)c2)SC1=S)NCCCN1CCOCC1 | -12% (inactive) |  |  |  |
| COc1ccc(OCC(=O)Nc2ccc(NC(=O)c3cccs3)c(OC)c2)cc1 | -5.31% (inactive) | 10.8 |  |  |
| O=C1N=C(N2CCN(c3cccc4ccccc34)CC2)S/C1=C/c1cccs1 |  |  | inactive |  |
| N#CN=C1CCCCCN1CC(N)=O |  | -10.9 |  | 0.731 µM (active) |
| Cc1cccc(NC(=O)c2ccc([N+](=O)[O-])o2)c1C | -1.69% (inactive) | 8.85 |  |  |
| CCOc1ccc(/C=C/c2nc(C#N)c(NCCCOC)o2)cc1 |  | -10.5 |  | 18.4 µM (active) |

| Compound | lipid storage change, negative = inhibition | cell number change [%] | outcome | Potency |
| --- | --- | --- | --- | --- |
| COCCCNC(=O)COc1cc2c(c3oc(=O)c(C)c(C)c13)CCC(C)(C)O2 | -1.02% (inactive) | 14.5 |  |  |
| CN=C1S/C(=C\c2ccc(Sc3ccc(Cl)cc3)o2)C(=O)N1C | 13.4% (inactive) |  |  |  |
| CCN(C(=O)CSc1nnc(COc2ccccc2F)n1N)C1CCS(=O)(=O)C1 (stereo not drawn) |  |  | inactive |  |
| Cc1ccccc1NC(=O)C(C)c1cccc(C(=O)c2ccccc2)c1 (stereo not drawn) | -6.86% (inactive) | 28.9 |  |  |
| O=C(CN1C2CCCC1CC(NC(=O)c1ccco1)C2)Nc1ccccc1C(F)(F)F (stereo not drawn) | 6.75% (inactive) | 1.61 |  |  |
| C/C(=N\Nc1nccnc1Cl)c1ccc([N+](=O)[O-])cc1 | -8.27% (inactive) | -11.4 |  |  |
| NC1=NCc2ccccc21 |  | -13 |  | 18.4 µM (active) |
| COc1ccccc1NC(=O)c1ccc2snnc2c1 | 2.87% (inactive) | 5.09 |  |  |
| O=C1c2cccc3cccc(c23)C(=O)N1CC1CCN(S(=O)(=O)c2ccc(F)cc2)CC1 | 0.656% (inactive) | 1.3 |  |  |
| O=C1CCCc2ccccc2N1 | 5.18% (inactive) | 15.4 |  |  |
| O=C(COc1ccccc1)Nc1nc(-c2ccc(S(=O)(=O)N3CCOCC3)cc2)cs1 | 24.2% (inactive) | -17.5 |  |  |
| CC(=O)c1ccc(NC2OC(CO)C(O)C(O)C2O)cc1 (stereo not drawn) |  | -9.97 |  | 32.6 µM (active) |
| CCCCc1ccc(NC(=O)CSc2nc(=O)n(CCN3CCOCC3)c3c2CCC3)cc1 |  | 7.1 | inactive |  |
| CCOC(=O)C(=NCCCN(C)C)NNc1ccc(Br)cc1 | 10.6% (inactive) | 23.2 |  |  |
| CCOc1ccc(-c2nnn(CC(=O)NCc3cccs3)n2)cc1 | 7.4% (inactive) | -5.47 |  |  |
| CN(CCc1ccccn1)Cc1ccc(Cl)c(Cl)c1 |  | -4.68 | inactive |  |
| O=C(c1ccccc1Cl)N1CCSCC1 | -5.54% (inactive) | 2.74 |  |  |
| CCOC(=O)C1=C(COC(=O)/C=C/c2cc(OC)c(OC)c(OC)c2)NC(=O)NC1C (stereo not drawn) |  | 4.86 |  | 18.4 µM (active) |
| COc1ccc([C@@H]2[C@@H]3C(=O)N(C(C)(C)C)C(=O)[C@@H]3[C@]3(CC(C)C)C(=O)N(c4ccc(C(F)(F)F)cc4)C(=O)N23)cc1 |  | 18.1 |  | 20.6 µM (active) |
| COc1ccc(-c2cc(C(=O)N3CCOCC3)no2)cc1OC | 10.4% (inactive) | -3.96 |  |  |
| COCCN(C(=O)CCC(=O)Nc1cc(C)on1)C(C(=O)NC1CCCC1)c1ccccc1C (stereo not drawn) | 7.32% (inactive) | 7.81 |  |  |
| Cc1onc(-c2ccccc2Cl)c1C(=O)N1CCC(C)CC1 |  | -10.5 | inactive |  |
| CCOC(=O)c1cccc(N2C(N)=NC(N)=NC2(C)C)c1 | 1.48% (inactive) | 6.64 |  |  |
| COCCn1c(=S)[nH]c2cc(C(=O)NCCc3ccccc3)ccc2c1=O |  | -6.13 |  | 2.31 µM (active) |
